# Measured values reported in ChEMBL document CHEMBL3988442, “University of Dundee, Small-Polar-MMV Screening Library” (2021).
# Among all 48,000 compounds or so, about 13,000 (27%) showed an effect of 50% or more. Some of the results follow.
# Tested on: Wolbachia pipientis
# Assay: Anti-Wolbachia Cell-Based Screen
# Type: functional
# Set-up: scale not given: in the data most compounds retested in dose-response had high values
# Details: 5 µM
row,Structure (SMILES),Percent Effect [%]
1,CCc1c(C)nc(C)nc1N1C[C@@H](CN(C)CCN(C)C)[C@@H](CO)C1,17.56
2,Cc1noc(C(C)N2CCN(CCn3ccccc3=O)CC2)n1 (configuration not stated),1.866
3,Cc1ccnc(N2CCN(Cc3ccccc3)CC(O)C2)c1 (configuration not stated),10.83
4,CC(CCN1CCn2nc(CNC(=O)N(C)C)cc2C1)c1ccccc1 (configuration not stated),-9.419
5,NC(=O)CN1CCCN(C(=O)c2ccn(-c3ccccc3)n2)CC1,-8.836
6,Cc1cn2nc(N3CCCC3C(=O)N3CCSCC3)sc2n1 (configuration not stated),-34.07
7,COc1ccc(C(=O)N(C2CC2)C2CC(=O)NC2=O)cc1 (configuration not stated),-6.531
8,NCCc1c(-c2ccc(F)cc2)[nH][nH]c1=O,105.4
9,Cc1ccc(NC(=O)C2CSCN2C(=O)c2cc[nH]n2)c(C)c1 (configuration not stated),9.143
10,Cc1cnn(CC2CN(CCCc3nc4ccccc4o3)CCO2)c1 (configuration not stated),130.7
11,Cc1csc(N2CCN(Cc3cnc(C)s3)CC2C)n1 (configuration not stated),-7.074
12,COc1cccc(-c2n[nH]cc2-c2nc(CN3CCCC3)no2)c1,-0.8918
13,Cc1noc(C)c1CN1CCN(C(C)c2nc(C3CC3)no2)CC1 (configuration not stated),133.7
14,O=c1[nH][nH]cc1-c1ccnc(NCCN2CCCCC2)n1,112.5
15,COc1ccc(CN(Cc2cnc(N)nc2)CC2CCCO2)c(OC)c1.O=C(O)CC(O)(CC(=O)O)C(=O)O (configuration not stated),113.1
16,Cc1cnn(C2CN(CC(=O)NCC3(c4ccccc4)CC3)C2)c1,-47.8
17,O=C(NCC1(O)CCOCC1)c1ccn(-c2ccccc2F)n1,-4.813
18,CCc1sc(C(=O)Nc2cnn(CC(=O)NC3CC3)c2)cc1C,-4.419
19,Cc1ccc(N2CCCC3(COCCN(c4nccs4)C3)C2)nn1.O=C(O)C(F)(F)F.O=C(O)C(F)(F)F (configuration not stated),-0.6863
20,CSC(C)Cc1c(-c2ccccc2)ncn1CCCNc1cccnc1 (configuration not stated),-5.851
21,CCOc1ccnc(NCc2nc(C)cc(=O)[nH]2)n1,1.629
22,CCCNC(=O)Nc1ccn(CCCOC)n1,-11.06
23,CC(Cc1ccco1)NC(=O)Nc1ccc(N2CCOCC2)nc1 (configuration not stated),-10

row,Structure (SMILES),Percent Effect [%]
1,CCN1CCN(c2ccc(C(=O)NC(C)CCOC)cc2)CC1 (configuration not stated),-9.084
2,COCCCn1ccc(NC(=O)NCCn2ccnc2)n1,-3.976
3,CCn1cc(NC(=O)C2CCN(CCOC(C)C)CC2)cn1,-5.388
4,CCc1ccc(CC)c(NCC(=O)N2CCCC(NC(C)=O)C2)c1 (configuration not stated),8.422
5,CN(Cc1nc(-c2cccs2)no1)Cc1nc2c(s1)CCCC2,-10.58
6,Cc1ccnc(OC[C@]23COC[C@H]2CN(C(=O)c2ncccn2)C3)n1,94.44
7,COCc1cc(NCCc2ccc(F)cc2)n2nccc2n1,-0.9559
8,c1ncn(CC2CCCN(Cc3nc(C4CC4)no3)C2)n1 (configuration not stated),-1.701
9,CC(C)c1nn(C)c(N(C)C)c1CNC1CCC(O)CC1 (configuration not stated),13.16
10,NC(=O)c1noc(Cn2ccc3ccccc3c2=O)n1,-17.09
11,CC(C)Oc1ncccc1CNC(=O)NC(C)c1cccs1 (configuration not stated),104.4
12,CC(C)CS(=O)(=O)N1C[C@H]2C[C@H](C(=O)NCc3ccccc3)[C@@H](C1)O2,6.255
13,Cc1ccc(OCC(=O)NCC(C)C)nc1,0.1298
14,Cc1cc(F)ccc1C(=O)N1C[C@@H]2COC[C@]2(COCC2CC2)C1,3.024
15,Cc1cn(-c2ccccc2)nc1NS(=O)(=O)c1cc(C(=O)O)cs1,3.492
16,Cc1cnn(CC2CCCN2c2ncnc3sccc23)c1 (configuration not stated),-4.98
17,O=C(c1ccccc1)N1C[C@@H]2CC[C@H](C1)N(Cc1cc(F)ccc1Cl)C2,-19.41
18,CCSC1=Nc2c(cnn2-c2ccc(Cl)cc2)C2=NCCCN12,119
19,CCC(C)NS(=O)(=O)c1ccc(/C=C\c2onc(C)c2NC(C)=O)cc1 (configuration not stated),102.8
20,COc1ccc2cc(C(=O)N3CCCCC3CC(N)=O)[nH]c2c1 (configuration not stated),-6.391
21,CC(C)C(NC(=O)Cc1ccccc1)C(=O)NCc1ccc(O)nc1 (configuration not stated),106
22,CCN(C)C(=O)[C@H]1C[C@@](CC(C)C)(C(=O)OC)N(C)[C@H]1c1cccnc1,5.067
23,COCCN1CCC2(COCc3c(C)nc(N4CCOCC4)nc32)C1.O=C(O)C(F)(F)F (configuration not stated),8.185

row,Structure (SMILES),Percent Effect [%]
1,Cn1c(CN2CCOC[C@H]2c2nc(C(C)(C)C)co2)nc2ccccc21,-2.257
2,COc1cccc(CC2CCCN2CCCC#N)c1 (configuration not stated),4.783
3,O=C1O[C@@H]2CN(c3ncccn3)C[C@@H]2N1CCCc1ccc(F)cc1,0.8552
4,CC(C)N(C)C(=O)C1=NOC2(CCN(C(=O)c3ccnnc3)C2)C1 (configuration not stated),97.08
5,O=C(c1ccc[nH]1)N1CCO[C@H]2CC(COCc3ccccn3)C[C@@H]21 (some centres not stated),10.05
6,CNC(=O)C1Cn2ccnc2C2(CCN(Cc3csc(C)n3)CC2)O1 (configuration not stated),2.029
7,O=C(O)C(F)(F)F.O=C(c1ccccc1F)N1C[C@H]2CCC[C@@]2(COCc2ccncc2)C1,-1.474
8,CN1CC2(CCN(Cc3cccnc3)CC2)c2cccc(F)c21.Cl,16.02
9,COc1cccc(N2CCN(Cc3cc(C)cc(F)c3)CC2=O)c1,130.9
10,O=S(=O)(C1CC1)N1CCCn2nnc(Cn3cccc3)c2C1,109
11,Cc1noc([C@@H]2C[C@H]3CN(Cc4scnc4C)C[C@H]3O2)n1.O=C(O)C(F)(F)F,-4.188
12,Cc1cc(N2CCC(Cc3cccnc3)C2)ncn1 (configuration not stated),84.65
13,COC(=O)c1cccc(C(=O)N2CCN(c3cc(Cl)ccc3C)CC2)n1,103.9
14,Cc1ccoc1C(=O)N1CC[C@H]2OCC[C@@]2(COCc2ccncc2)C1,-2.681
15,CC1=Nc2c(c(O)nn2C(C)C)C(c2cccnc2)S1 (configuration not stated),138.8
16,CN(Cc1ccco1)[C@@H]1CN(C(=O)c2ccnnc2)[C@@H]2CCCO[C@H]12.O=C(O)C(F)(F)F,0.1298
17,Cn1ccnc1CN1CCN(Cc2ccccc2C#N)CC1,1.879
18,CCc1ccccc1OC1CN(CC2CCOC2)C1 (configuration not stated),1.155
19,Cc1nccn1-c1ccc(NC(=O)C2CCCN2Cc2ccoc2)cc1 (configuration not stated),9.601
20,Cn1cnnc1CCNC(=O)c1ccccc1OC1CCC1,-17.05
21,CCNC(=O)[C@@H]1C[C@@H](NC(=O)Cc2ccccn2)CN1CCCSC,-3.005
